In ChEMBL document CHEMBL1961873, “Compounds: GSK PKIS; Assays: Nanosyn kinase panel” (2012):

How the values were obtained:
[1] = biological target: Calcium/calmodulin-dependent protein kinase type II subunit alpha (Homo sapiens) (UniProt Q9UQM7); settings: at 1 µM;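 also: reported value is a mean percent inhibition of CAMK2A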
[2] = biological target: Calcium/calmodulin-dependent protein kinase type II subunit delta (Homo sapiens) (UniProt Q13557); settings: at 0.1 µM
[3] = biological target: Calcium/calmodulin-dependent protein kinase type II subunit delta (Homo sapiens) (UniProt Q13557); settings: at 1 µM
[4] = biological target: T1, Calcium/calmodulin-dependent protein kinase type IV (Homo sapiens) (UniProt Q16566); settings: at 0.1 µM
T1 sequence (whole entry): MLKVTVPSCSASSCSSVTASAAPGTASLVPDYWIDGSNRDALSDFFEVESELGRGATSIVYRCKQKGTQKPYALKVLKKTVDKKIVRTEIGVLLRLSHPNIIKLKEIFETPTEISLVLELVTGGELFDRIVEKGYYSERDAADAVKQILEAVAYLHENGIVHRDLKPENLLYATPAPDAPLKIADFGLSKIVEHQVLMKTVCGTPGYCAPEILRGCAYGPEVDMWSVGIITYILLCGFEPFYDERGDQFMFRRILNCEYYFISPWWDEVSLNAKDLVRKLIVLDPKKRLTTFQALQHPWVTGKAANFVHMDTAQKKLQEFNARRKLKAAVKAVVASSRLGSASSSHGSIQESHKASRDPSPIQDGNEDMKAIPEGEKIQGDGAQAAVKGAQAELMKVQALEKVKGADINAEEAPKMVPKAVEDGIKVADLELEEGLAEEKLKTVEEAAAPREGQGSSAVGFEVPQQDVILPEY

[5] = biological target: T1, Calcium/calmodulin-dependent protein kinase type IV (Homo sapiens); settings: at 1 µM
[6] = biological target: T2, Serine/threonine-protein kinase Chk1 (Homo sapiens) (UniProt O14757); settings: at 0.1 µM
T2 sequence (whole entry): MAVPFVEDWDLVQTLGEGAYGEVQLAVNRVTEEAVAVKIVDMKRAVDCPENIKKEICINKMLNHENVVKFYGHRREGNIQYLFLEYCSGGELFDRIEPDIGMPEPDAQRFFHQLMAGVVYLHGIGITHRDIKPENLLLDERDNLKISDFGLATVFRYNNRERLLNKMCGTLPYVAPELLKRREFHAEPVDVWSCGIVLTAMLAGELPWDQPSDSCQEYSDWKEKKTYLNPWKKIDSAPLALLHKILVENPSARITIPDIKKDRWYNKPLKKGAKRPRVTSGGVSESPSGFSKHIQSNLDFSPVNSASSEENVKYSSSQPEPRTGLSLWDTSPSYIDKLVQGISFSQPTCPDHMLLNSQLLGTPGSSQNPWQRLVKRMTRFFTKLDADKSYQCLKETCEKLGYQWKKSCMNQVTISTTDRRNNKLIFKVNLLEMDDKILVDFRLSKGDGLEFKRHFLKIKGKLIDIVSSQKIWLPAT

[7] = biological target: T2, Serine/threonine-protein kinase Chk1 (Homo sapiens); settings: at 1 µM
[8] = biological target: Serine/threonine-protein kinase Chk2 (Homo sapiens) (UniProt O96017); settings: at 0.1 µM
Sequence of Serine/threonine-protein kinase Chk2 (Homo sapiens) (O96017 whole entry): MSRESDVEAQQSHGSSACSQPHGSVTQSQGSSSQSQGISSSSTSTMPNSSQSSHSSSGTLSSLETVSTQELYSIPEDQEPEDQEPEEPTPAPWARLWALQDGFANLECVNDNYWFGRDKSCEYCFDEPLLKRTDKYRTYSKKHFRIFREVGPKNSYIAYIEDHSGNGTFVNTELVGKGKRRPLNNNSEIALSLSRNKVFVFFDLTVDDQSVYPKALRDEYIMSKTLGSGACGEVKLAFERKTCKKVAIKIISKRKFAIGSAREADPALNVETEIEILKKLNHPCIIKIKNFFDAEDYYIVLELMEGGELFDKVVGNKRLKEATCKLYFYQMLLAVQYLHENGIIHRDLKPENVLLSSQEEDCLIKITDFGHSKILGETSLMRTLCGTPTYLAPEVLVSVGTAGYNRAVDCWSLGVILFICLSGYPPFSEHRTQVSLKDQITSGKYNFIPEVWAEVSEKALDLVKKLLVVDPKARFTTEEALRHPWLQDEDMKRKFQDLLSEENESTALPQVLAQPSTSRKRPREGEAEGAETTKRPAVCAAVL

[9] = biological target: Serine/threonine-protein kinase Chk2 (Homo sapiens) (UniProt O96017); settings: at 1 µM
[10] = biological target: Death-associated protein kinase 1 (Homo sapiens) (UniProt P53355); settings: at 0.1 µM
Sequence of Death-associated protein kinase 1 (Homo sapiens) (P53355 whole entry, looked up): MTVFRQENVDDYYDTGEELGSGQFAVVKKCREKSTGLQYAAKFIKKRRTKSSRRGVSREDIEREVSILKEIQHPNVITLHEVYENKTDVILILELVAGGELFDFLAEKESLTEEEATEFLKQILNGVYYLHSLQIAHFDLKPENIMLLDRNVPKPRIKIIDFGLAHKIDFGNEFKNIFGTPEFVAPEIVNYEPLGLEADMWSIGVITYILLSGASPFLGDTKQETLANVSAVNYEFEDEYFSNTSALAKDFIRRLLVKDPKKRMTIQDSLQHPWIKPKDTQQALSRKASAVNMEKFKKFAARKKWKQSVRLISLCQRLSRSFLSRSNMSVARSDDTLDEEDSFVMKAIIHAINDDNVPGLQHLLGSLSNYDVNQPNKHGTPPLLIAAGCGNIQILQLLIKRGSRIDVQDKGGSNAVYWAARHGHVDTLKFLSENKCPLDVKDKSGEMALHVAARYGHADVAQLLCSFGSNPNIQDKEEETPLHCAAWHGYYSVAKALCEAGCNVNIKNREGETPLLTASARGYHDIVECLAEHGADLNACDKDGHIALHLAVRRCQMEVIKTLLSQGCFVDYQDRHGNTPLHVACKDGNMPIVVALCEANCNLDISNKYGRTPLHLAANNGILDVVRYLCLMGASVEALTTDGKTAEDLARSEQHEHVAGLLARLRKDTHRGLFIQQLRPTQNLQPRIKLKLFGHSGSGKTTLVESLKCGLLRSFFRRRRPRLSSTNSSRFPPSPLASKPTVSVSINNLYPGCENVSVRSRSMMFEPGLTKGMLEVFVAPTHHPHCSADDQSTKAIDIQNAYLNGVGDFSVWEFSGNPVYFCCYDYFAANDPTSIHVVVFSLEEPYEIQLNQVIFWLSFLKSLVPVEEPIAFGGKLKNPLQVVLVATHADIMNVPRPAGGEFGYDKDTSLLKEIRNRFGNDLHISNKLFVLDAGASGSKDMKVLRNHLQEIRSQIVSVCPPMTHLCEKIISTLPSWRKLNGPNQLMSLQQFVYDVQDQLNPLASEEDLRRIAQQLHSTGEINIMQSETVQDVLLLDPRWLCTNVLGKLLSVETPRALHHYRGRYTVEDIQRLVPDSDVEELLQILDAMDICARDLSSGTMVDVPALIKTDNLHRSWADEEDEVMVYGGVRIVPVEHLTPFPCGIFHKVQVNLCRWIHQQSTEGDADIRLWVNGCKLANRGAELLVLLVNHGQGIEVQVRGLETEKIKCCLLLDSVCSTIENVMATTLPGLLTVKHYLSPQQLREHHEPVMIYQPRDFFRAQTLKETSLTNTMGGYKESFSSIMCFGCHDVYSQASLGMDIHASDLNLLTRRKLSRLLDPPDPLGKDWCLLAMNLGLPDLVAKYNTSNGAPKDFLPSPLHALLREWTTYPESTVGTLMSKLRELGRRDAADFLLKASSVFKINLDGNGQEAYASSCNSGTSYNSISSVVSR

[11] = biological target: Death-associated protein kinase 1 (Homo sapiens) (UniProt P53355); settings: at 1 µM
[12] = biological target: T3, Serine/threonine-protein kinase DCLK2 (Homo sapiens) (UniProt Q8N568); settings: at 0.1 µM
T3 sequence (whole entry): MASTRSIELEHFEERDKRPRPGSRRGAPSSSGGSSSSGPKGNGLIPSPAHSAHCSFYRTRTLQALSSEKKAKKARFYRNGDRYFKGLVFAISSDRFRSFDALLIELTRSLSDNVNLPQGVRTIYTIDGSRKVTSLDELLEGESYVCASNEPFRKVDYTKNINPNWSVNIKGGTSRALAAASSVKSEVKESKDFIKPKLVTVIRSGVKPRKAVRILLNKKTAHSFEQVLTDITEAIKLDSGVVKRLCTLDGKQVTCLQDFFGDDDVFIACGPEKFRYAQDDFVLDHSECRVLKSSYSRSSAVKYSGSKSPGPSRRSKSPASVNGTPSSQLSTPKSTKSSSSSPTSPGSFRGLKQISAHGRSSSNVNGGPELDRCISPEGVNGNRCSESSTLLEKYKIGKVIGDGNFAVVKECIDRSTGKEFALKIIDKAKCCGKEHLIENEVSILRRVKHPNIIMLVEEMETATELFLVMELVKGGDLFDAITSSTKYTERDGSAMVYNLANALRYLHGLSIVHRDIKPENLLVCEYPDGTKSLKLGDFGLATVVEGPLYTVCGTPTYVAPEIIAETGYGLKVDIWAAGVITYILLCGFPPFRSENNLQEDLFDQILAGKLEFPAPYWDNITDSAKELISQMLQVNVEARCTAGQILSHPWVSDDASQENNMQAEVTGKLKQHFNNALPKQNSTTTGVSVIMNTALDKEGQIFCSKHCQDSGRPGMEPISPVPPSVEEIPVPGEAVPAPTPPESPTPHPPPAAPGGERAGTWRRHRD

[13] = biological target: T3, Serine/threonine-protein kinase DCLK2 (Homo sapiens); settings: at 1 µM
[14] = biological target: MAP kinase-activated protein kinase 2 (Homo sapiens) (UniProt P49137); settings: at 0.1 µM
Sequence of MAP kinase-activated protein kinase 2 (Homo sapiens) (P49137 whole entry, looked up): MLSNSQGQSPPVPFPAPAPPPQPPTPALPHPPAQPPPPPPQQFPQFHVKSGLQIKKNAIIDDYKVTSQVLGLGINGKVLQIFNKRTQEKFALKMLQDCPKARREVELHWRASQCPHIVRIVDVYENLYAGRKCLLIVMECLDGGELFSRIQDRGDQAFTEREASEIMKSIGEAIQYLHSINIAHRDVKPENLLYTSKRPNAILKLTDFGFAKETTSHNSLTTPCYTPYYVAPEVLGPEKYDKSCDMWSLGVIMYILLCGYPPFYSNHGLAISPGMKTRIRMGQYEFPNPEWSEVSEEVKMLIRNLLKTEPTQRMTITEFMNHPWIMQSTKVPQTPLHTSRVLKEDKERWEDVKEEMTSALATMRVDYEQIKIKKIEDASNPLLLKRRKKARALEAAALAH

[15] = biological target: MAP kinase-activated protein kinase 2 (Homo sapiens) (UniProt P49137); settings: at 1 µM
[16] = biological target: MAP kinase-activated protein kinase 3 (Homo sapiens) (UniProt Q16644); settings: at 0.1 µM
Sequence of MAP kinase-activated protein kinase 3 (Homo sapiens) (Q16644 whole entry, looked up): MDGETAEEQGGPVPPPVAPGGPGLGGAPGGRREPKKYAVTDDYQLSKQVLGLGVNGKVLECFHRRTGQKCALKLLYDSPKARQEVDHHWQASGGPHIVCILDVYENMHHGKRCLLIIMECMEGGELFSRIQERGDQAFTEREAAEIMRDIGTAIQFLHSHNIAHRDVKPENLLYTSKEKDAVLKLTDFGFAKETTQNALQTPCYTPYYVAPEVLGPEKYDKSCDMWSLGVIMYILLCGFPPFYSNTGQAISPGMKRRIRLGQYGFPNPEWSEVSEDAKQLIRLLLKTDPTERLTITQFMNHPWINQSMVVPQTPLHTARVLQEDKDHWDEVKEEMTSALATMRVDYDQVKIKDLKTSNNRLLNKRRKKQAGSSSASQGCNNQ

[17] = biological target: MAP kinase-activated protein kinase 3 (Homo sapiens) (UniProt Q16644); settings: at 1 µM
[18] = biological target: Serine/threonine-protein kinase MARK1 (Homo sapiens) (UniProt Q9P0L2); settings: at 0.1 µM
Sequence of Serine/threonine-protein kinase MARK1 (Homo sapiens) (Q9P0L2 whole entry, looked up): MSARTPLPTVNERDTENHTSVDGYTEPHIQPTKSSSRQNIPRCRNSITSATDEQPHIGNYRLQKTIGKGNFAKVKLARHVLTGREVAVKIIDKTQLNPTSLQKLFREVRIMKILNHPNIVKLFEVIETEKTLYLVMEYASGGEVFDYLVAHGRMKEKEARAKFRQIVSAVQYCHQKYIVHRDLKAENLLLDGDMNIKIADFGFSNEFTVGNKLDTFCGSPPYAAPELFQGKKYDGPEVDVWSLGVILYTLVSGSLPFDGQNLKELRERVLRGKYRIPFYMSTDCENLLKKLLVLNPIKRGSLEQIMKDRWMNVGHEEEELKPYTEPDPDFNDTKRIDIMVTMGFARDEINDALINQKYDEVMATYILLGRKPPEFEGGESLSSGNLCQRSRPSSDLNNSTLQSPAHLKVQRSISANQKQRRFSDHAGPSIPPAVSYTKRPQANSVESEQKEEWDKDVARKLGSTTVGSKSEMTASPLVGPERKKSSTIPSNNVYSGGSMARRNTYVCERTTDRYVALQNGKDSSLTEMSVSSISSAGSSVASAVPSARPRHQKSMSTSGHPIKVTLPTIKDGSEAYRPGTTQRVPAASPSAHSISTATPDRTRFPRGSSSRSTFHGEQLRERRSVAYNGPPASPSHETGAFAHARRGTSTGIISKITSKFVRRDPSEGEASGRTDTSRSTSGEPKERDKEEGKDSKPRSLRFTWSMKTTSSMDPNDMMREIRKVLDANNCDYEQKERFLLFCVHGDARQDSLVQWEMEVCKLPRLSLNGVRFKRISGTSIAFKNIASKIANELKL

[19] = biological target: Serine/threonine-protein kinase MARK1 (Homo sapiens) (UniProt Q9P0L2); settings: at 1 µM
[20] = biological target: MAP/microtubule affinity-regulating kinase 3 (Homo sapiens) (UniProt P27448); settings: at 0.1 µM;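 also: mean percent inhibition of MARK3 kinase activity, measured within the GSK PKIS screening panel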
Sequence of MAP/microtubule affinity-regulating kinase 3 (Homo sapiens) (P27448 whole entry, looked up): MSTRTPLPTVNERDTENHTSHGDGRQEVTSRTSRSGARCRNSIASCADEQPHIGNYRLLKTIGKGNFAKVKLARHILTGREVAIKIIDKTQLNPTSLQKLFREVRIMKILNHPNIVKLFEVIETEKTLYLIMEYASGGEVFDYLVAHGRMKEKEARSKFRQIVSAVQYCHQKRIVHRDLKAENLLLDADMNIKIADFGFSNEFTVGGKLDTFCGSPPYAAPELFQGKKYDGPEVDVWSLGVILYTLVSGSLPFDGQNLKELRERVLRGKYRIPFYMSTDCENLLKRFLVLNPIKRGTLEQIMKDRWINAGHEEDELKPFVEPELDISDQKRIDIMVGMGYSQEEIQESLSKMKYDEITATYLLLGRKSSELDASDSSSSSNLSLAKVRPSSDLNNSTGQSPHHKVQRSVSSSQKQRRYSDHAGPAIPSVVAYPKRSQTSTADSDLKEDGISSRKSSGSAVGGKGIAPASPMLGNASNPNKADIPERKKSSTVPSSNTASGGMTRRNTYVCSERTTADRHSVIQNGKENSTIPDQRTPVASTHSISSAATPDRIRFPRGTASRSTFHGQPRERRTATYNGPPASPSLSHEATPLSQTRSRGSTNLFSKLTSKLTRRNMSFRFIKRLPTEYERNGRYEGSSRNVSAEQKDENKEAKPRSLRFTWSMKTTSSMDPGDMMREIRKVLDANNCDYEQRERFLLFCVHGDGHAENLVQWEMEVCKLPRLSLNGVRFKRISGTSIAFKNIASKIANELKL

Sequence of Calcium/calmodulin-dependent protein kinase type II subunit delta (Homo sapiens) (Q13557 whole entry): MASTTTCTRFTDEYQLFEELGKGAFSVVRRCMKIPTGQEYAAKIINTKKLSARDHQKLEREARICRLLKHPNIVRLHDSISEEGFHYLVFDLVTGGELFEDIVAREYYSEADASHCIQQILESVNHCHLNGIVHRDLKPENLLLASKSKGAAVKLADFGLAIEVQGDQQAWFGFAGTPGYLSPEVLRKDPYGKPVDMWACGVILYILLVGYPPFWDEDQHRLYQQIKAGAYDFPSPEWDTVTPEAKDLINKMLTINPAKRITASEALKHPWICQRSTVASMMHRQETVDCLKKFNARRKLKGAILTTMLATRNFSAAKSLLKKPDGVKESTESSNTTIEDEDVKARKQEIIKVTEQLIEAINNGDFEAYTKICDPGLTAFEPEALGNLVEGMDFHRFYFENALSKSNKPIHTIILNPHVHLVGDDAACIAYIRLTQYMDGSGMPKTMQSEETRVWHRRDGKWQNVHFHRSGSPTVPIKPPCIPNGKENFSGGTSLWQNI

## COc1cccc(COc2cc(-n3cnc4ccccc43)sc2C(N)=O)c1
[1]
  inhibition: -0.42%
[2]
  inhibition: 0.07%
[3]
  inhibition: -0.84%
[4]
  inhibition: 2.92%
[5]
  inhibition: -0.29%
[6]
  inhibition: 2.18%
[7]
  inhibition: -2.21%
[8]
  inhibition: -0.72%
[9]
  inhibition: -0.59%
[10]
  inhibition: 1.92%
[11]
  inhibition: 1.02%
[12]
  inhibition: -0.3%
[13]
  inhibition: 0.3%
[14]
  inhibition: -0.08%
[15]
  inhibition: -1.3%
[16]
  inhibition: 2.28%
[17]
  inhibition: 3.61%
[18]
  inhibition: 0.58%
[19]
  inhibition: 1.16%
[20]
  inhibition: 2.28%

## CCn1c(-c2nonc2N)nc2c(C#CC(C)(C)O)ncc(OCC3CCNCC3)c21
[1]
  inhibition: 2.25%
[2]
  inhibition: 2.49%
[3]
  inhibition: 4.75%
[4]
  inhibition: -2.07%
[5]
  inhibition: -2.31%
[6]
  inhibition: -0.5%
[7]
  inhibition: 5.91%
[8]
  inhibition: 2.91%
[9]
  inhibition: 6.65%
[10]
  inhibition: 1.8%
[11]
  inhibition: 1.75%
[12]
  inhibition: -3.05%
[13]
  inhibition: -1.26%
[14]
  inhibition: 0.79%
[15]
  inhibition: 1.63%
[16]
  inhibition: 2.86%
[17]
  inhibition: 1.31%
[18]
  inhibition: 15.5%
[19]
  inhibition: 61.3%
[20]
  inhibition: 13%

## Fc1ccc(-c2ncn(C3CCNCC3)c2-c2ccnc(Oc3ccccc3)n2)cc1
[1]
  inhibition: -2.16%
[2]
  inhibition: 1.37%
[3]
  inhibition: 2.5%
[4]
  inhibition: -1.82%
[5]
  inhibition: -2.43%
[6]
  inhibition: -1.72%
[7]
  inhibition: 0.04%
[8]
  inhibition: 1.16%
[9]
  inhibition: 1.46%
[10]
  inhibition: -0.62%
[11]
  inhibition: -1.87%
[12]
  inhibition: -4.56%
[13]
  inhibition: -2.43%
[14]
  inhibition: 0.07%
[15]
  inhibition: -0.82%
[16]
  inhibition: 31.3%
[17]
  inhibition: 33.4%
[18]
  inhibition: 0.45%
[19]
  inhibition: 0.99%
[20]
  inhibition: 0.57%
